# TDP1 cell CPT: qHTS for Inhibitors of human tyrosyl-DNA phosphodiesterase 1 (TDP1): qHTS in cells in presence of CPT; AID 686979, 2013; hit rate 12% among 420,000; Potency, µM (doses to about 46.2 µM), most hits filed as inhibitors; chicken DT40 Tdp1-/-;hTDP1 cells + 20 nM CPT, ATP luminescence, 48 h; further: nearly all actives have a fitted effect of over 55% in size
#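 Cell growth measured by CellTiter-Glo luminescence after a minimum 48 h, 37 C compound exposure with 20 nM CPT in Tdp1-knockout DT40 cells stably expressing hTDP1, seeded 400/well; qHTS titration format.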
# KB-3-1 cytotox: qHTS assay for MDR1-selective chemotherapeutics: Primary screen using the parental adenocarcinoma cell KB-3-1; KB-3-1 viability, CellTiter-Glo ATP luminescence, 72 h; Potency, µM (top dose mostly 46.1 µM), hits mostly cytotoxic; hit rate 1.4% among 400,000; further: nearly all actives have a fitted effect of over 60% in size
#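 KB-3-1 parental drug-naive adenocarcinoma cells in DMEM/10% FBS, incubated 72 h at 37 C with pin-transferred compounds across a concentration series. Viability by CellTiter-Glo luminescence; concentration-response curves fitted after normalization.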
# TDP1 cell noCPT: qHTS for Inhibitors of human tyrosyl-DNA phosphodiesterase 1 (TDP1): qHTS in cells in absence of CPT; hit rate 15% among 420,000; Potency, µM (highest dose often 46.2 µM), usual class: inhibitors; DT40 Tdp1-/- hTDP1 cells, no CPT, ATP luminescence, 48 h; further: nearly all actives have a fitted effect of over 55% in size
#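 Camptothecin absent (DMSO only). Human TDP1-complemented DT40 knockout cells, 400 cells/well, 37 °C for minimum 48 hr; ATP measured via CellTiter-Glo, 30 min dark incubation, luminescence.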
# HT1080 IDH1KD tx: qHTS for induction of synthetic lethality in tumor cells producing 2HG: qHTS for the HT-1080-IDH1KD cell line | HT-1080 IDH1 knockdown viability, ATP luminescence, 48 h | Potency, µM (top dose mostly 46.1 µM), most hits filed as cytotoxic | hit rate 2% among 360,000 | AID 686971, 2013
#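 CellTiter-Glo luminescence after 48 h compound exposure at 37 degrees C of IDH1-knockdown HT-1080 cells in 5% FBS RPMI. %Activity scaled between DMSO wells and cell-free media wells, with curves fitted and assigned curve classes.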
# HT1080NT lethal: qHTS for induction of synthetic lethality in tumor cells producing 2HG: qHTS for the HT-1080-NT fibrosarcoma cell line | HT-1080-NT fibrosarcoma viability, CellTiter-Glo ATP luminescence, 48 h | Potency, µM (series often up to 46.1 µM), most hits filed as cytotoxic | hit rate 1.6% among 360,000;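 further: NT is the 2HG producing partner of a matched IDH1 knockdown line; nearly all actives have a fitted effect of over 55% in size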
#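 Toxicity toward the 2HG-producing NT line was scored as %Activity, normalised to DMSO and no-cell wells, from CellTiter-Glo luminescence after 48 hours' treatment.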
# KB-V1 cytotox: qHTS assay for MDR1-selective chemotherapeutics: Primary screen using the drug-selected MDR subline cells KB-V1. KB-V1 MDR cells viability, CellTiter-Glo, 72 h. Potency, µM (doses to about 46.1 µM), most hits filed as cytotoxic. hit rate 3.4% among 400,000; further: nearly all actives have a fitted effect of over 60% in size
#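 Cytotoxicity via CellTiter-Glo luminescence after 72 h compound exposure at 37 degrees C. Cells: drug-selected KB-V1 line, DMEM phenol-red free plus 10% FBS. Compounds tested at multiple concentrations; normalized data fitted to concentration-effect curves.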
# A number is an active result; - = inactive; ? = inconclusive; . = no result given; ! = not confirmed by another sample. Rows were chosen to be rich in hits. Some 19% of all compounds tested hit in one or more screens of this group. The call rests on the fitted dose curve; in most records, active means well fitted curve in the direction sought with a large enough effect; inconclusive means small, poorly fitted or top-dose-only effect, or another doubt; inactive means no such curve, though single readings can be large; an effect the other way counts as inactive or inconclusive.
SMILES,TDP1 cell CPT,KB-3-1 cytotox,TDP1 cell noCPT,HT1080 IDH1KD tx,HT1080NT lethal,KB-V1 cytotox
CN(C)Cc1csc(NC(=O)Nc2cccc(Cl)c2)n1,25.9µM,-,18.4µM,?,?,-
O=C1CC(c2cccc(O)c2)c2c(nc(SCc3ccccc3F)[nH]c2=O)N1 (configuration not stated),-,-,-,.,.,-
COc1cccc(CNC(=O)CSC2=Nc3ccccc3C3=NC(C(C)C)C(=O)N23)c1 (configuration not stated),-,-,-,.,.,-
Cc1ccc2[nH]c(CCN(C)C)c(CN3CCOCC3)c2c1,21µM,-,?,-,-,?
CCn1c(SCC(=O)Nc2ccccc2C)nc2nc3c(cc2c1=O)COC(C)(C)C3,?,-,10.3µM,-,-,-
CC(=O)c1cccc(NC(=O)c2nc(-c3ccccc3)n(-c3cccc(Cl)c3)n2)c1,16µM,-,13µM,.,.,-
O=C(CCS(=O)(=O)Cc1ccccc1)N1CCc2ccccc2C1,?,-,-,-,-,16µM
CCN(C(=O)CN1C(=O)/C(=C/c2ccccc2)SC1=S)C1CCS(=O)(=O)C1 (configuration not stated),23.1µM,-,?,-,-,-
CCOC(=O)N1CCN(Cc2nnc(-c3ccccc3C)o2)CC1,-,-,-,?,-,-
Cc1cccc(-c2cccc(NC(=O)C3CCCN(C(=O)c4cccnc4)C3)c2)c1 (configuration not stated),18.4µM,-,14.6µM,-,-,?
CCOC(=O)c1cccc(NC(=O)CSc2nc3cccnc3n2C)c1,20.6µM,-,16.4µM,-,-,?
CN(C)C(CNC(=O)CCc1nc2cc(Cl)ccc2n(Cc2ccccc2)c1=O)c1ccccc1 (configuration not stated),?,-,16µM,-,-,-
COc1cc2c(cc1N)-c1ccc(N)cc1C2,-,-,-,-,?,-
CCOC(=O)OCC/C(SC(=O)OCC)=C(\C)N(C=O)Cc1cnc(C)nc1N,-,.,-,.,.,.
CCC(C)NC(=O)CSc1nc2n[nH]c(C)c2c(=N)n1-c1ccc(C)c(Cl)c1 (configuration not stated),3.3µM,-,1.6µM,.,.,-
COc1cc(OC)cc(C(=O)N2CCN(S(=O)(=O)c3ccc4c(c3)OCCO4)CC2)c1,-,-,?,-,-,-
CC(C)c1ccc(C(=O)N(c2ccccn2)C(C)c2ccco2)cc1 (configuration not stated),?,-,23µM,-,-,-
CCc1ccc(S(=O)(=O)c2cnc3ccc(OC)cc3c2N2CCCC(C)C2)cc1 (configuration not stated),16µM,-,?,.,.,?
CCc1ccc(NC(=O)c2sc3nc(C)c(Cl)c(C)c3c2N)cc1,.,-,.,.,.,-
CN(CC(=O)Nc1ccccc1Br)C(=O)CCSc1ccc(F)cc1,?,-,13µM,-,-,?
Nc1ncnc2c1ccn2[C@H]1CN(Cc2ccc3c(c2)OCO3)C[C@@H](COC(=O)c2ccccc2)O1,?,-,?,-,?,-
COCc1cc(C)nc(SCC(=O)Nc2cccc(C)c2C)c1C#N,-,-,-,-,-,-
O=C(Nc1ccccc1)N(Cc1cccs1)C1CCCC1,?,-,?,-,-,?
Cc1cccc(Cn2c(SCc3ccc(C(=O)N4CCCCCC4)cc3)nc3ccncc32)c1,-,.,?,.,.,.
COc1ccccc1N1CCN(CCCn2c(=S)[nH]c3ccccc3c2=O)CC1,13µM,-,9.2µM,-,-,-
SMILES,TDP1 cell CPT,KB-3-1 cytotox,TDP1 cell noCPT,HT1080 IDH1KD tx,HT1080NT lethal,KB-V1 cytotox
Cc1cccc(C)c1NC(=O)c1c(O)c2ccccc2[nH]c1=O,18µM,18µM,?,-,-,?
Cc1ccc(NC(=O)c2ncn(CCCNCC3CCCCC3)n2)cc1C,?,-,21µM,?,?,-
CCOC(=O)c1c(S(=O)(=O)NCC(=O)Nc2ccc(C(C)=O)cc2)c(C)n(C)c1C,-,-,-,.,.,-
Cc1ncc(S(=O)(=O)c2ccccc2)c(-c2ccccc2Cl)n1,-,-,-,-,-,-
COc1ccccc1NS(=O)(=O)c1cccc(NC(=O)c2cc3ccccc3oc2=O)c1,?,-,18µM,-,-,-
CCN1/C(=C/C(C)=O)Sc2ccc(OC)cc21,7.1µM!,-,13µM,-,-,?
Cc1onc(-c2ccc3c(c2)OCO3)c1-c1ccc2[nH]ccc2c1,18.4µM,?,16.4µM,?,-,?
COc1ccccc1N1CCN(C(=O)/C=C/c2ccc(C)cc2)CC1,?,-,13µM,-,-,16µM
CCCN1CCN(c2cc3c(cc2F)c(=O)c(S(=O)(=O)c2ccc(CC)cc2)cn3CC)CC1,?,-,20.6µM,.,.,-
NC(=O)CCC(C(=O)O)N1C(=O)C2C3CCC(C3)C2C1=O (configuration not stated),-,-,-,-,-,-
CCc1ccccc1NS(=O)(=O)c1ccc2c(c1)CCN2C(=O)C1CC1,?,-,?,.,.,-
NS(=O)(=O)c1ccc(-c2ccc(/C=C3\SC(=S)N(C4CCS(=O)(=O)C4)C3=O)o2)cc1 (configuration not stated),?,?,?,-,-,-
COc1ccc(-n2c(C)nn(C)c2=O)cc1,-,-,?,-,-,-
COc1ccc(-c2cc3nc(C)c(CCC(=O)NCc4ccco4)c(C)n3n2)c(OC)c1,?,-,?,-,-,4.6µM
Fc1ccccc1N1CCN(c2ncnc3nc[nH]c23)CC1,-,-,-,-,-,-
CCC(C)CN1C(=O)CN(S(C)(=O)=O)CC1(C)C(=O)NC(C)C (configuration not stated),-,-,-,-,-,-
CN(Cc1cc(Cl)cc(Cl)c1)CC(C(=O)c1ccccc1)c1ccccc1 (configuration not stated),6.5µM,?,7.3µM,?,-,-
N#CC(c1ccccc1)C(CC(=O)c1ccccc1)c1ccccc1 (configuration not stated),?,-,?,-,-,?
COc1ccc(NC(=O)CSc2nc3ccccc3nc2N2CCOCC2)cc1,-,-,-,-,-,-
C[C@@H]1CCCCO[C@H](CN(C)Cc2ccc3c(c2)OCO3)[C@@H](C)CN([C@H](C)CO)C(=O)c2cc(NC(=O)c3ccccc3)ccc2O1,21µM,?,15µM,?,?,-
